By AC50 is commonly meant the concentration giving half of the maximal activity seen.

Inconclusive results are not listed. The source made the active and inactive calls. The calls were made as follows: active = hit-call score of the fitted dose curve at least 0.9, where 1 is the maximum; inconclusive = response in the unintended direction; inactive = score below 0.9.

The results in this text go back to PubChem BioAssay (EPA / NIEHS).

Chain of human Phosphoinositide 3-kinase alpha (PI3Ka), PIK3CA (gene 5290) (P42336 whole entry, looked up): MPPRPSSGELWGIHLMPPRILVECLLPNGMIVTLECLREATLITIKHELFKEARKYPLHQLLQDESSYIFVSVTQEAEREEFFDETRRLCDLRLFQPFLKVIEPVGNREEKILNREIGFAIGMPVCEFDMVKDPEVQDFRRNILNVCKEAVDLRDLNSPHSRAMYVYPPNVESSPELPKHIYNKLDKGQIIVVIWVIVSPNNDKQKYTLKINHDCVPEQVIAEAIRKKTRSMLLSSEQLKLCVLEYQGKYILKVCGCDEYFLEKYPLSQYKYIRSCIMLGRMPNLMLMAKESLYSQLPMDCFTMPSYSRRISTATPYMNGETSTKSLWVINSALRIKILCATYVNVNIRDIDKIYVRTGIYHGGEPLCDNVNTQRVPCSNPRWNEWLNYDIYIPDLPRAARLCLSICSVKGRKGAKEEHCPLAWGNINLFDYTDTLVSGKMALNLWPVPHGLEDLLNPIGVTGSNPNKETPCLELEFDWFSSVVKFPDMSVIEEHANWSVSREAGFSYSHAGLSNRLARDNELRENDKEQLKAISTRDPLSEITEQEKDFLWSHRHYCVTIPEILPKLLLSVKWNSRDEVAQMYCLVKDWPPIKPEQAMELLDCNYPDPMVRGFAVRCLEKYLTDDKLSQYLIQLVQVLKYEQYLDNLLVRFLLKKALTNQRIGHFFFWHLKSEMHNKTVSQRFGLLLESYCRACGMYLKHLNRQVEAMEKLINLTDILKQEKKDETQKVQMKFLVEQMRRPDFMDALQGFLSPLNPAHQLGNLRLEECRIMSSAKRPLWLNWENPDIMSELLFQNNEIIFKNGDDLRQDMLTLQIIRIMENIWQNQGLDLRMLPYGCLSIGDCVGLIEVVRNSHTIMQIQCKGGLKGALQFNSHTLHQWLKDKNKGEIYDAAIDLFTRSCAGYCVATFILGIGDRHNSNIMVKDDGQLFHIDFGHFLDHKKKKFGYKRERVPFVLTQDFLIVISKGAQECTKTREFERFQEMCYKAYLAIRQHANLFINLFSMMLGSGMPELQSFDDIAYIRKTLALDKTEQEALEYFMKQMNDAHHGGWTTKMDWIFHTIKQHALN

The target of the assay is human Phosphoinositide 3-kinase alpha (PI3Ka), PIK3CA (gene 5290) (UniProt P42336). Description: NVS_ENZ_hPI3Ka: NovaScreen (NVS) Enzymatic Assay for human Phosphoinositide 3-kinase alpha (PI3Ka) (AID 2283196). How it is done:
NVS_ENZ_hPI3Ka is a biochemical, single-readout assay that uses extracted gene-proteins in a cell-free assay. Measurements were taken 1 hour after chemical dosing in a 384-well plate.NVS_ENZ_hPI3Ka is one of one assay component(s) measured or calculated from the NVS_ENZ_hPI3Ka assay. It is designed to make measurements of enzyme activity, a form of enzyme reporter, as detected with fluorescence intensity signals by Fluorescence and electrophoretic mobility shift technology.Data from the assay component NVS_ENZ_hPI3Ka was analyzed into 1 assay endpoint. This assay endpoint, NVS_ENZ_hPI3Ka, was analyzed in the positive analysis fitting direction relative to DMSO as the negative control and baseline of activity. Using a type of enzyme reporter, loss-of-signal activity can be used to understand changes in the enzymatic activity as they relate to the gene PIK3CA. Furthermore, this assay endpoint can be referred to as a primary readout, because this assay has produced multiple assay endpoints where this one serves a enzymatic activity function. To generalize the intended target to other relatable targets, this assay endpoint is annotated to the kinase intended target family, where the subfamily is phosphoinositol kinase.
Binding assays used specific radioligands (tritiated, iodinated) with non-radioactive competitive displacement ligands in agonist or antagonist protocols (as indicated) and various reference compounds and inhibitors to titrate specific binding to receptors and transporters. Most enzyme assays (CYPs, kinases, phosphatases, proteases, HDACs) used recombinant protein and specific substrates (fluorescence mostly, some colorimetric and radioactive) and inhibitors, followed by a biochemical separation of substrate and product. All assays for the biochemical HTS were initially run in duplicate at a single concentration (10 uM for CYP450 assays and 25 uM for all others). Assay-chemical combinations meeting a pre-defined threshold (e.g., 30% inhibition and other criteria defined below) were then run in singleton concentration-response format with maximum concentration of 20 uM for CYPs and 50 uM for all others. Each assay was run with positive and negative controls, and concurrent controls on every plate. The follow-up (secondary) screen tested active chemical-pairs in concentration series, as well as a few additional assays not tested in the primary screen, some selected negative inactives, and several cases re-run in the concentration series for confirmatory purposes.
On to `CCCCCCOC(C)=O`, for which the outcome was inactive.

With `CC(C)Cc1ccccc1`, the outcome was inactive. Same read-out and setting: for `N#CCCCC(C#N)CCC#N` (stereo unspecified) the value was “inactive”. On the same count and under the same terms, for `S=c1[nH][nH]c(=S)s1` the value was “inactive”; for `CCOC(=O)C(=O)OCC`, “inactive”. As for `Cc1ccc(C(C)(C)O)cc1`, the AC50 was 25 µM (active). On to `O=C1OC2(c3ccc(O)cc3Oc3cc(O)ccc32)c2ccccc21`, for which the outcome was inactive.

For the compound `C=CC(=O)OCC(CO)(COC(=O)C=C)COC(=O)C=C`, the compound was classed as inactive.

On to `C=CC(=O)OCCCCCC`, for which the compound was classed as inactive. With `CC(CO)c1ccccc1` (stereo unspecified), the outcome was inactive. Consider `CC/C(=C(\c1ccccc1)c1ccc(OCCN(C)C)cc1)c1ccccc1`, for which the half-maximal activity concentration (AC50) was 16.1 µM (active).
